HCMV antiviral: qHTS Assay for inhibitors of the human cytomegalovirus (HCMV); HFF cells, HCMV-luciferase reporter, 72 h; stronger effect = lower value; activity change, negative = inhibition, % at 57.5 µM; 410,000 tested, 4.5% active; AID 1259415, 2018; in the data active means activity change below about -60%; inconclusive means no clear call, values can overlap the other calls; inactive means above about -39%; further: on the % scale 0 is the no-effect control and ±100 the full control effect
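HFF cells seeded 16 h at 37C, treated with compounds, infected with luciferase-reporter HCMV at MOI 1 PFU/cell; luciferase read at 72 h post infection, normalized to buffer-only and Salinomycin controls.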
HCV inhibitor: qHTS Assay for Inhibitors of Hepatitis C Virus (HCV). Huh7.5.1 HCVcc-Cre infection, luciferase reporter, 44 h. Potency, µM (highest dose often 41.8 µM), inactives show at the top dose activity change, negative = inhibition, most hits filed as inhibitors. 340,000 tested, 3.4% active; active means well fitted inhibition curve with a large enough effect; inconclusive means small, poorly fitted or top-dose-only effect, or another doubt; inactive means no such curve, though single readings can be large or run the other way; further: potency means the concentration at half of the fitted maximal effect; on the % scale 0 is the no-effect control and ±100 the full control effect
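Infectious HCV cell culture screen: compound-treated cells (1,000/well, pre-plated 4 h) are infected with HCVcc-Cre at roughly 0.5 moi and grown 44 h. Infection is quantified by luciferase signal after 15 min substrate incubation at room temperature.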
Marburg entry inh: qHTS for inhibitors of binding or entry into cells for Marburg Virus | Potency, µM (titrated, usually from 37.8 µM), inactives show at the highest dose activity change, negative = inhibition, actives largely listed as inhibitors | 300,000 tested, 1.8% active | Marburg virus pseudotyped entry inhibition, cell reporter | AID 540276, 2011; calls by dose curve; tested in HEK293 cells; further: potency means the concentration at half of the fitted maximal effect; on the % scale 0 is the no-effect control and ±100 the full control effect
SARS PLP yeast: qHTS of Yeast-based Assay for SARS-CoV PLP; Potency, µM (titrated, usually from 32.9 µM), for inactives: top-dose activity, positive = growth rescue, actives largely listed as activators; S. cerevisiae expressing SARS-CoV PLpro, growth rescue; 330,000 tested, 0.19% active; calls by dose curve; further: potency means the concentration at half of the fitted maximal effect; 0% is about no effect; nearly all actives have a fitted effect of over 55% in size
FMDV inh: High Throughput Screening for Foot and Mouth Disease Virus Antivirals | FMDV antiviral cell-based qHTS | Potency, µM (titrated, usually from 57.9 µM), for inactives: top-dose activity change, negative = inhibition, actives largely listed as inhibitors | 410,000 tested, 1.2% active; calls by dose curve; tested in HEK293T cells; further: read-out not given here; potency means the concentration at half of the fitted maximal effect; on the % scale 0 is the no-effect control and ±100 the full control effect; nearly all actives have a fitted effect of over 45% in size
LASV entry inh: qHTS for Inhibitors of binding or entry into cells for Lassa Virus; Lassa virus pseudotype entry inhibition, cell reporter; Potency, µM (highest dose often 37.9 µM), for the others: top-dose activity change, negative = inhibition, usual class: inhibitors; 300,000 tested, 1.2% active; calls by dose curve; tested in HEK293 cells; further: potency means the concentration at half of the fitted maximal effect; on the % scale 0 is the no-effect control and ±100 the full control effect; nearly all actives have a fitted effect of over 50% in size
* = called active by the depositor; ? = inconclusive; . = no result shown; ! = repeats disagree; [ ] = dose if it differs, or a comment. Most compounds without a hit are left out; they make up all but 8% or so of the library.

SMILES | HCMV antiviral | HCV inhibitor | Marburg entry inh | SARS PLP yeast | FMDV inh | LASV entry inh
N#Cc1ccc(-c2cccnc2)nc1SCc1ccc(Cl)cc1Cl | -21.1 | -29.0% | ? | -4.8% | ? | 2.0%
CNc1snc(C)c1C(=O)OCC(=O)c1ccc(Cl)cc1 | 0.0 | ? | . | -20.5% | ? | .
COc1cc(Cl)c(C)cc1Nc1c2c(nc3ccccc13)CCC2 | -100.7* | . | ? | . | ? | ?
Cc1ccc(S(=O)(=O)N2CCCCC2)cc1C(=O)NCCc1ccccc1 | -6.3 | 17.6% | ? | 1.3% | -17.2% | ?
O=S(=O)(c1ccc(F)c(F)c1F)N1CCN(c2ncnc3sccc23)CC1 | -79.4* | ? | ? | 3.7% | ? | ?
COc1cc(Nc2cc3c(cn2)cc(-c2cnn(C)c2)n3Cc2ccccc2)cc(OC)c1OC | -74.5* | . | . | . | . | .
Cc1cc(C)n(CCC(=O)N/N=C/c2ccccc2O)n1 | 7.1 | ? | -17.8% | 15.5% | -7.1% | ?
Cc1cc(C)c(NC(=O)c2nc3ccccc3nc2N2CCCCC2)c(C)c1 | 5.3 | . | . | . | ? | 28.7%[46.1 µM]
CC1/C(=N/O)CC(c2ccccc2)NC1c1ccccc1 (stereo not drawn) | -27.6 | -3.4% | 1.3% | -14.1% | -25.1% | -11.4%
Cc1cc(N2CCN(C)CC2)nc2ccc(NC(=S)N3CCN(c4ccc(F)cc4)CC3)cc12 | -33.4 | 10µM* | . | 2.3% | 20.3% | .
Cc1cc(C)cc(NC(=O)CSCc2cc(=O)c3cc(Cl)ccc3[nH]2)c1 | 3.0 | . | . | . | 3.1% | -28.3%[46.1 µM]
C=CC[C@@H](CC(=O)N(CCO)Cc1ccccc1)C(=O)NC[C@H](OC(=O)[C@@H](CC=C)Cc1ccc(F)cc1)c1ccccc1 | -0.6 | ? | . | 24.6% | 14.1µM* | .
O=C(Nc1ccc(Oc2cccnc2)cc1)C1CCN(Cc2ccc(F)cc2)CC1 | -24.5 | ? | ? | -1.9% | 0.0% | ?
CN1CCN(C(=O)Cn2c(-c3cccs3)cc3ccccc32)CC1 | -14.8 | . | . | . | -2.9% | ?
O=C(O)c1cccc(-c2nnn(Cc3ccccc3Cl)n2)c1 | 117.4 | 17.2% | 6.31µM* | -8.3% | -25.4% | 8.2µM*
O=c1cc(N2CCN(c3cccc(Cl)c3)CC2)[nH]c(=O)n1C1CCCCC1 | -92.8* | -32.2% | 6.0% | 1.4% | -8.8% | 0.4%
COc1ccc(CCNS(=O)(=O)c2ccc3c(c2)NC(=O)C(C)S3)cc1OC (stereo not drawn) | -20.5 | 25.1µM* | ? | 16.8% | -16.1% | -9.3%[46.1 µM]
O=C(Nc1nc2cc3c(cc2s1)OCCO3)c1cccs1 | -16.4 | 11.2µM* | . | -0.6% | ? | .
CN(C)c1ccccc1C(=O)c1ccccc1N(C)C | 74.9 | 3.98µM* | ? | 1.2% | 82.7% | -6.1%
O=C(CN(c1cccc(Br)c1)S(=O)(=O)c1ccccc1)N1CCc2ccccc2C1 | -5.9 | . | . | . | 11.9% | -22.2%[46.1 µM]
Cc1cccc2c1-c1sc(C(=O)NCCCN3CCCC(C)C3)cc1CO2 (stereo not drawn) | -23.5 | 11.2µM* | . | ? | -11.3% | .
COc1ccc(CNc2oc(/C=C/c3cc(OC)c(OC)c(OC)c3)nc2C#N)cc1 | 187.0 | . | -14.6%[46.1 µM] | . | -19.3% | ?
O=C(O)CSc1cc(NS(=O)(=O)c2ccc(Cl)cc2)c2ccccc2c1O | -92.5* | ? | ? | -12.0% | ? | ?
Cc1ccc(C(c2sc3nc(-c4ccco4)nn3c2O)N2CCOCC2)cc1 (stereo not drawn) | 9.5 | . | . | . | -1.9% | -0.8%[46.1 µM]
COc1ccc(-c2c[n+]3c(n2-c2ccccc2)CCCCC3)cc1 | -96.0* | 3.6% | ? | -9.5% | ? | -23.4%
Clc1ccc(CSc2nnc(-c3ccncc3)o2)cc1 | -70.2* | ? | 3.2% | -5.0% | -22.6% | -1.5%
CCCNC(=O)N1CC(=O)N2[C@H](CO)[C@@H](c3ccc(Br)cc3)[C@@H]2C1 | 7.8 | . | . | . | . | .

Screening data (PubChem)
